Compounds with a hit are over-represented: about 12% of the library has one in this group of screens.
G9a inh – qHTS Assay for Inhibitors of Histone Lysine Methyltransferase G9a | Histone-lysine N-methyltransferase EHMT2 (Homo sapiens), Q96KQ7 | G9a H3K9 monomethylation, AlphaScreen, 2 h | Potency, µM (doses to about 102 µM), hits mostly inhibitors | 350,000 tested, 8.8% active; note: nearly all actives have a fitted effect of over 75% in size
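Quantitative HTS format: methyltransferase activity on a biotin-tagged H3K9 peptide is measured by AlphaScreen, using a rabbit anti-monomethyl-H3K9 antibody with streptavidin donor and anti-IgG acceptor beads. Final levels are 20 nM enzyme, 500 nM peptide, 20 uM SAM; 2 h RT.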
BAZ2B block – qHTS Assay for Inhibitors of BAZ2B; Bromodomain adjacent to zinc finger domain protein 2B (Homo sapiens), Q9UIF8; AlphaScreen BAZ2B-H3K14Ac peptide displacement; Potency, µM (series often up to 114 µM), hits mostly inhibitors; 360,000 tested, 4.4% active; AID 504333, 2011; note: nearly all actives have a fitted effect of over 60% in size
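Protein-peptide AlphaScreen: BAZ2B 50 nM, b-H3K14Ac 50 nM, 1x PBS pH 7.4 + 0.01% Tween-20. Preincubation 30 min RT; cpd 30 min RT (top 110 uM); beads 20 min RT, light-protected.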
JMJD2A Tudor – qHTS Assay for Inhibitors of JMJD2A-Tudor Domain. 390,000 tested, 4.4% active. Lysine-specific demethylase 4A (Homo sapiens), O75164. Potency, µM (titrated, usually from 114 µM), usual class: inhibitors. AlphaScreen JMJD2A-Tudor / H3K4me3 peptide binding. AID 504339, 2011; note: nearly all actives have a fitted effect of over 50% in size
Sfp inh – qHTS Assay for Inhibitors of Bacillus subtilis Sfp phosphopantetheinyl transferase (PPTase); 4'-phosphopantetheinyl transferase ffp (Bacillus subtilis), Q9F4F7; Biochemical Sfp PPTase activity, qHTS; Potency, µM, most hits filed as inhibitors; 310,000 tested, 3.5% active; AID 1490, 2009;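 note: the enzyme is Sfp with the accession as filed and its product quenches rhodamine fluorescence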
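Reaction rates are the 30-min fluorescence difference (ex 525, em 598 nm) in wells containing 15 nM Sfp, 5 uM rhodamine-CoA and 12.5 uM BHQ-2-YbbR at pH 7.6 with 10 mM MgCl2.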
L3MBTL1 inh – qHTS Assay for the Inhibitors of L3MBTL1; Lethal(3)malignant brain tumor-like protein 1 (Homo sapiens), Q9Y468; AlphaScreen L3MBTL1–H3K9me1 peptide binding; Potency, µM (top dose mostly 57.1 µM), usual class: inhibitors; 230,000 tested, 0.66% active; AID 485360, 2010; note: nearly all actives have a fitted effect of over 60% in size
Target sequence (Q9Y468 whole entry, looked up): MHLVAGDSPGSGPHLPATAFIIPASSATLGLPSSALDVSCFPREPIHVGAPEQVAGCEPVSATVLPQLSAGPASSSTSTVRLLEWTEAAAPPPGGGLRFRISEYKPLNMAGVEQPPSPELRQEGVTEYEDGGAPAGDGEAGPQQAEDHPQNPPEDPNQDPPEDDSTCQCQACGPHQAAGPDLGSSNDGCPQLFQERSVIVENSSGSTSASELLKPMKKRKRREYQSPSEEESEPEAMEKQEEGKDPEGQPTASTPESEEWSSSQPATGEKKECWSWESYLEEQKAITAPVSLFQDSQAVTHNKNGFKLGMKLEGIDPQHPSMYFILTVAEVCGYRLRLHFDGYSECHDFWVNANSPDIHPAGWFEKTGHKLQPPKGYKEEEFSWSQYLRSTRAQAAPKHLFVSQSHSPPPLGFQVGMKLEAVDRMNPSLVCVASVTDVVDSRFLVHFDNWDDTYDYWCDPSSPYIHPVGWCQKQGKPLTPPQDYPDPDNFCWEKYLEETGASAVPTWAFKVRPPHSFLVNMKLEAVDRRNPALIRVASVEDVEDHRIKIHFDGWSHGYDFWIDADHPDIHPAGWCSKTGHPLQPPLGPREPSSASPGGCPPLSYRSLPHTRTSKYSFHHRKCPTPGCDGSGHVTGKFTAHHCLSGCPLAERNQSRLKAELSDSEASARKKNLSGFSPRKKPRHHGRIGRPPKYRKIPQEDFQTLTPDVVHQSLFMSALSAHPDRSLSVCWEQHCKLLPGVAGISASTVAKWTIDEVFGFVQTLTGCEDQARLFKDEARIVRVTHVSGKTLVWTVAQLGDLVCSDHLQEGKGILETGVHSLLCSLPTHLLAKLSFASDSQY
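AlphaScreen proximity signal between nickel-chelate acceptor and streptavidin donor beads (final 10 ug/mL) reports binding of 50 nM L3MBTL1 to 75 nM biotin-H3 K9me1 peptide; complex incubated with compounds 30 min at room temperature; cefsulodin titration as control.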
HP1b binding inh – HTS for Inhibitors of HP1-beta Chromodomain Interactions with Methylated Histone Tails; AlphaScreen HP1-beta / biotin-H3K9me3 peptide binding; Potency, µM (top dose mostly 114 µM), most hits filed as inhibitors; 390,000 tested, 0.56% active; Chromobox protein homolog 1 (Homo sapiens), P83916; AID 540317, 2011; note: nearly all actives have a fitted effect of over 70% in size
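HP1-beta protein (50 nM final) preincubated 30 min at room temperature with biotinylated H3(1-18)K9me3 peptide (50 nM) in PBS pH 7.4, 0.01% Tween-20, then compound added for 30 min. AlphaScreen streptavidin donor/nickel chelate acceptor beads (10 ug/mL final), 30 min dark, luminescence read.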
A number is an active result; - = inactive; ? = inconclusive; . = no result given; ! = a repeat was not active; [ ] = another dose, or the depositor's remark. Calls come from the whole dose curve; as a rule, active = well fitted curve in the direction sought with a large enough effect; inconclusive = small, poorly fitted or top-dose-only effect, or another doubt; inactive = no such curve, though single readings can be large; an effect the other way counts as inactive or inconclusive.

SMILES | G9a inh | BAZ2B block | JMJD2A Tudor | Sfp inh | L3MBTL1 inh | HP1b binding inh
COc1cccc(S(=O)(=O)N2CCN(S(=O)(=O)c3ccc4c(c3)OCCO4)CC2)c1 | . | . | - | . | . | .
O=C(O)c1occc1CSc1ccccc1 | ? | - | - | - | . | -
COc1ccc(NC(=O)CCS(=O)(=O)c2cc3c4c(c2)CCN4C(=O)CC3)c(OC)c1 | ? | - | - | . | . | -
CCc1ccccc1NC(=O)C1CCCN(c2ncnc3onc(C)c23)C1 (stereo not given) | - | - | - | . | . | -
CCCC1(c2ccccc2)NC(=O)N(CC(=O)N(C)Cc2c(F)cccc2Cl)C1=O (stereo not given) | - | - | 25.1µM | - | . | -
Cc1cccc(C)c1NC(=O)C1c2cccc[n+]2CC(=O)N1Cc1ccc2c(c1)OCO2 (stereo not given) | 8.91µM | - | - | - | . | -
Nc1ccc(S(=O)(=O)c2cccc(N)c2)cc1 | - | - | - | - | - | -
CN1C(=O)N(CC(=O)N2CCN(S(=O)(=O)Cc3ccccc3)CC2)C(=O)C12CCCCC2 | 56µM | - | - | . | - | -
Cc1nc2ccc(S(=O)(=O)NC(CC(C)C)C(=O)NCc3ccc(Cl)cc3)cc2s1 (stereo not given) | - | - | - | . | . | -
Cn1cccc1/C=N/NC(=O)c1cc(-c2cccs2)nc2ccccc12 | 32µM | 22µM | ? | ? | ? | ?
COc1ccc(CNc2ncnc3cc(Cl)ccc23)cc1 | . | - | - | - | - | -
Cc1ccc(C(=O)Nc2nnc(-c3ccco3)o2)cc1 | - | 50µM | ? | - | - | -
Cc1ccc(CN2C(=O)C3(c4ccccc42)N(c2cccc(C(F)(F)F)c2)C(=O)CS3(=O)=O)cc1 (stereo not given) | ? | - | - | . | . | -
COc1ccccc1CNC(=O)CCn1c(=O)c2ccccc2n(CC(=O)Nc2cc(Cl)ccc2C)c1=O | - | - | - | . | . | -
CCCCOc1ccccc1Cn1c(=O)oc2ccccc21 | - | - | - | - | - | -
O=C(COC(=O)c1ccc(Br)o1)Nc1ncc([N+](=O)[O-])s1 | 3.2µM | ? | ? | . | ? | -
CN(C(=O)CC(=O)Nc1ccc2nc3n(c(=O)c2c1)CCCCC3)c1ccccc1F | - | - | - | . | . | -
CC(=O)N1c2c(cc(Br)cc2S(=O)(=O)N2CCN(C(=O)c3ccco3)CC2)CC1C (stereo not given) | ? | - | 22.4µM | - | - | -
S=C(NCCCN(Cc1ccc(Cl)c(Cl)c1)c1ccc(Br)cn1)NCCc1cnc[nH]1 | . | . | 39.8µM | . | . | .
C=CCn1c(/N=C/c2ccc(N(C)C)cc2)nc2ccccc21 | 45µM | ? | ? | - | - | -
CC1=C(C(=O)Nc2ccccc2)C(c2ccncc2)n2nc(SCc3ccccc3F)nc2N1 (stereo not given) | - | - | - | . | . | -
CC(=O)c1cccc(S(=O)(=O)NC2CCSc3ccccc32)c1 (stereo not given) | 28µM | - | ? | - | . | -
O=C(C1=C(O)C(=O)N(CCc2ccccc2)C1c1cccnc1)c1ccco1 (stereo not given) | ? | ? | - | - | - | -
Cc1ccc(NC(=O)COc2coc(CN3CCc4ccccc43)cc2=O)cc1Cl | - | 50.1µM | 44.7µM | . | ? | -
O=C(O)CNC1=NCCCCC1 | - | - | - | - | - | -
SMILES | G9a inh | BAZ2B block | JMJD2A Tudor | Sfp inh | L3MBTL1 inh | HP1b binding inh
O=C(N/N=C/c1ccccc1O)c1cc(=O)[nH]c2ccccc12 | - | 50.1µM | . | - | ? | .
COc1ccc(CCNC(=O)c2sc3nc4n(c(=O)c3c2C)CCC4)cc1 | - | - | - | . | - | -
CC(C)C(=O)Nc1nc2ccc(S(C)(=O)=O)cc2s1 | . | - | - | - | - | -
Cc1ccc(/C=N/NC(=O)c2cc3c(ccc4ccccc43)o2)o1 | - | - | - | - | . | -
Cc1cc(/C=C(/C#N)c2nc3ccccc3[nH]2)c(C)n1-c1cccc([N+](=O)[O-])c1 | 11.2µM | ? | 89.1µM | - | . | -
CCOc1cc(/C=C(\C#N)C(=O)Nc2cccc(C(=O)O)c2)cc(Br)c1OC(=O)c1ccc(OC)cc1 | 56µM | 50µM | 56µM | 79µM | . | ?
Clc1ccc(-n2ncc3c(NCCCn4ccnc4)ncnc32)cc1 | 25.1µM | - | - | - | . | -
Cc1ccc(-c2nc(S(=O)(=O)c3ccc(C)cc3)c(N3CCCCC3)o2)cc1 | 16µM | ? | - | . | . | -
COc1ccc(C2/C(=C(/O)c3ccc(C)cc3)C(=O)C(=O)N2c2ccccn2)cc1OC (stereo not given) | ? | ? | - | - | . | -
N#CCCCS(=O)(=O)c1nnnn1C1CCCCC1 | . | . | . | - | . | .
O=C(O)Cn1cc(C(=S)N2CCOCC2)c2ccccc21 | ? | - | - | 50µM | . | -
COc1cc(-c2nc3ccc4ccccc4c3c3c2CCC3)cc(OC)c1O | 79µM | ? | ? | - | - | ?
COc1ccc(OC)c(Nc2sc(C(=O)c3ccccc3)c(N)c2S(=O)(=O)c2ccccc2)c1 | - | - | - | . | . | -
CC1CCCN(CCCNC(=O)c2ccc3c(c2)N(Cc2cccc(Cl)c2)C(=O)c2ccccc2S3(=O)=O)C1 (stereo not given) | - | ? | ? | . | . | -
COc1cc(NC(=O)CCc2c(C)nn(-c3ccc(N4CCCCC4)nn3)c2C)cc(OC)c1OC | - | - | - | . | . | -
C=CCC1Cc2c(cccc2[N+](=O)[O-])C(CC=C)N1 (stereo not given) | 50µM | ? | ? | - | - | -
CC(C)Oc1ccc(CNC(=O)C(C)n2ccc3cc(S(=O)(=O)N4CCCCCC4)ccc32)cc1 (stereo not given) | - | - | - | . | . | -
CN(C)c1ccc(/C=C(\C#N)c2nc(-c3ccc(Cl)c(Cl)c3)cs2)cc1 | ? | - | - | . | . | -
Cc1ccc(CC(=O)Nc2ncc([N+](=O)[O-])s2)cc1 | - | - | - | - | - | -
Cc1occc1-c1nnc(SCc2nnc(-c3ccc(Cl)cc3)o2)n1C | 79µM | - | -[11.4 µM] | - | - | ?
COc1ccc(C2=CC(c3ccc(OC)c(OC)c3)n3nnnc3N2)c(OC)c1 (stereo not given) | 50µM | - | ? | - | - | -
O=C1CNC(=S)N1CCOc1ccccc1 | - | - | - | - | - | -
CC(=O)Nc1ccc(NC(=O)c2ccccc2Nc2ccccc2)cc1 | 50µM | - | - | - | . | -
COC(=O)C(C(C)=O)C1c2ccccc2C=C(C)N1C(=O)OC (stereo not given) | . | . | . | - | . | .
N#C/C(=C/c1ccc(Br)o1)C(N)=O | - | - | - | - | - | -
COC(=O)NC(c1cccc(F)c1)[C@@]1(C(=O)OC)CCCC1=O (stereo not given in full) | . | . | . | - | . | .
